Laboratory results as given in publication PMC8222333, “AsCas12a ultra nuclease facilitates the rapid generation of therapeutic cell medicines”.
Numbering of substitutions follows the chain as printed.

B1: TCAG (dsDNA)
DNA 1: GCTATCTAGTGCTCAGTACGCACTGTCAGAGGAAACTTCTGGCAGGACCAGGTCATGAGATCGGAAGAGCACACGTCTGAACTCCAGTCA
DNA 2: TGACTGGAGTTCAGACGTGTGCTCTTCCGATCTCATGACCTGGTCCTGCCAGAAGTTTCCTCTGACAGTGCGTACTGAGCACTAGATAGC
RNA: AAUUUCUACUCUUGUAGAUAGGAAACUUCUGGCAGGACC
B2: TGAG (dsDNA)
DNA 1: B1 DNA 1 with C27G
DNA 2: B1 DNA 2 with G64C
RNA: B1 RNA
B3: GTAC (dsDNA)
DNA 1: B1 DNA 1 with T26G, C27T, G29C
DNA 2: B1 DNA 2 with C62G, G64A, A65C
RNA: B1 RNA
B4: GCGG (dsDNA)
DNA 1: B1 DNA 1 with T26G, A28G
DNA 2: B1 DNA 2 with T63C, A65C
RNA: B1 RNA
B5: TCAT (dsDNA)
DNA 1: B1 DNA 1 with G29T
DNA 2: B1 DNA 2 with C62A
RNA: B1 RNA
B6: TGGG (dsDNA)
DNA 1: B1 DNA 1 with C27G, A28G
DNA 2: B1 DNA 2 with T63C, G64C
RNA: B1 RNA
B7: AAGC (dsDNA)
DNA 1: B1 DNA 1 with T26A, C27A, A28G, G29C
DNA 2: B1 DNA 2 with C62G, T63C, G64T, A65T
RNA: B1 RNA
B8: TGAC (dsDNA)
DNA 1: B1 DNA 1 with C27G, G29C
DNA 2: B1 DNA 2 with C62G, G64C
RNA: B1 RNA
B9: TGGC (dsDNA)
DNA 1: B1 DNA 1 with C27G, A28G, G29C
DNA 2: B1 DNA 2 with C62G, T63C, G64C
RNA: B1 RNA
B10: TGCT (dsDNA)
DNA 1: B1 DNA 1 with C27G, A28C, G29T
DNA 2: B1 DNA 2 with C62A, T63G, G64C
RNA: B1 RNA
B11: TGAT (dsDNA)
DNA 1: B1 DNA 1 with C27G, G29T
DNA 2: B1 DNA 2 with C62A, G64C
RNA: B1 RNA
B12: TGCG (dsDNA)
DNA 1: B1 DNA 1 with C27G, A28C
DNA 2: B1 DNA 2 with T63G, G64C
RNA: B1 RNA
B13: ACGC (dsDNA)
DNA 1: B1 DNA 1 with T26A, A28G, G29C
DNA 2: B1 DNA 2 with C62G, T63C, A65T
RNA: B1 RNA

What was measured:
Experiment in all cases: Spec-seq (native PAGE EMSA with sequencing of bound and unbound); 25 mM Tris-HCl pH 7.4, 150 mM KCl, 5 mM MgCl2, 10% glycerol, 1 mM DTT, 40 ng/uL salmon sperm DNA; 400 nM Cas12a, 480 nM crRNA, 50 nM library, 37 C 1 h; native PAGE at room temperature; high values mean tight binding
Conditions in all cases: protein: recombinant
[1] = target: dAsCas12a S542R (Acidaminococcus sp., UniProt U2UMQ6 1-1307, S542R;D908A;E993A;D1235A)
[2] = target: d-enCas12a (Acidaminococcus sp., UniProt U2UMQ6 1-1307, E174R;S542R;K548R;D908A;E993A;D1235A)
[3] = target: d-enCas12a-Ultra (Acidaminococcus sp., UniProt U2UMQ6 1-1307, E174R;S542R;K548R;M537R;F870L;D908A;E993A;D1235A)
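Further: relative affinity from the bound to unbound sequence frequency ratio in Spec-seq.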

| Binder | binding signal [1] | binding signal [2] | binding signal [3] |
| --- | --- | --- | --- |
| B1 | -7.87 lnKA | -5.78 lnKA | -3.45 lnKA |
| B2 | -8.4 lnKA | -5.65 lnKA | -3.4 lnKA |
| B3 | – | -5 lnKA | -1.95 lnKA |
| B4 | – | -5.85 lnKA | -3.63 lnKA |
| B5 | -8.4 lnKA | -5.72 lnKA | -3.42 lnKA |
| B6 | -8.57 lnKA | -5.93 lnKA | -3.42 lnKA |
| B7 | – | -5.85 lnKA | -3.34 lnKA |
| B8 | -8.67 lnKA | -5.25 lnKA | -2.74 lnKA |
| B9 | -8.19 lnKA | -5.4 lnKA | -3.03 lnKA |
| B10 | -8.2 lnKA | -4 lnKA | -1.2 lnKA |
| B11 | -8.47 lnKA | -5.85 lnKA | -3.37 lnKA |
| B12 | -8.2 lnKA | -3.38 lnKA | -0.977 lnKA |
| B13 | – | -5.66 lnKA | -3.42 lnKA |
